± gives the standard deviation.
How the values were obtained:
Settings in all cases: modulator concentration 10 µM
[1] = system: RAW-Dual (murine macrophage reporter line); assay: NF-kB reporter (SEAP) activity fold change vs agonist alone; higher = enhanced NF-kB activity
Summary of the method: (§1)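 Overnight stimulation with a PRR agonist followed pre-incubation for 1 hour at 37 °C with compound at 10 μM final. This was done in RAW-Dual murine macrophage reporter cells seeded at 50 000 per well in 384-well plates. NF-κB (SEAP, QUANTI-Blue absorbance at 620 nm) and IRF (Lucia luciferase, QUANTI-Luc luminescence) were read from the supernatant. Each reporter's fold change relative to the mean agonist-only control on the same plate was averaged over replicate plates.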

[2] = system: RAW-Dual (murine macrophage reporter line); assay: IRF reporter (Lucia luciferase) activity fold change vs agonist alone; higher = enhanced IRF activity
Summary of the method: as §1

[3] = system: RAW-Dual (murine macrophage reporter line); assay: viability score (confluency relative to resting cells, overnight) (fraction); higher = more viable, active = viable (0.7 or more)
Summary of the method: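 Confluency was the readout: RAW-Dual macrophages were imaged with IncuCyte after an overnight exposure to compound at 10 μM final. IncuCyte software produced two masks over all imaged wells. The viability score expresses confluency against resting cells, and both masks had to exceed 70% of resting cells for a compound to meet the cutoff.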

[4] = agonist: CpG ODN 1826 0.5 ug/mL

| Compound | NF-kB reporter [1, 4] | NF-kB reporter ([1]; agonist: LPS 0.1 ug/mL) | NF-kB reporter ([1]; agonist: MPLA […]) | IRF reporter ([2]; agonist: 3'3'-cGAMP 10 ug/mL) | IRF reporter ([2]; agonist: LPS 0.1 ug/mL) | IRF reporter ([2]; agonist: MPLA […]) | viability score [3] |
| --- | --- | --- | --- | --- | --- | --- | --- |
| CC(C)c1cc(-c2n[nH]c(=O)n2-c2ccc3c(ccn3C)c2)c(O)cc1O | 0.0963 ± 0.0078 | 0.155 ± 0.012 | 0.681 ± 0.062 | 1.08 ± 0.059 | 1.22 ± 0.09 | 1.41 ± 0.12 | 0.542 (inactive) |
| CCOCC(=O)Nc1nc2c(C(F)(F)F)cccc2s1 | 1.16 ± 0.067 | 0.964 ± 0.11 | 1.06 ± 0.052 | 0.969 ± 0.039 | 1.04 ± 0.048 | 1.03 ± 0.14 | 0.989 (active) |
| O.S=c1nc[nH]c2nc[nH]c12 | 0.844 ± 0.037 | 0.902 ± 0.1 | 0.989 ± 0.11 | 0.768 ± 0.035 | 1.23 ± 0.28 | 1.36 ± 0.57 | 0.994 (active) |
| COc1cccc(-c2ccc(NC(=O)C3=C(C(=O)O)CCC3)c(F)c2)c1 | 0.954 ± 0.25 | 0.806 ± 0.088 | 1.01 ± 0.088 | 2.42 ± 0.23 | 2.04 ± 0.35 | 1.38 ± 0.24 | 0.91 (active) |
| O=C1c2ccccc2C(=O)C1c1ccncc1 | 0.885 ± 0.066 | 1.03 ± 0.059 | 0.944 ± 0.029 | 0.757 ± 0.046 | 0.924 ± 0.1 | 0.799 ± 0.068 | 0.994 (active) |
| CNCCC(Oc1ccc(C(F)(F)F)cc1)c1ccccc1.Cl (centres undefined) | 0.766 ± 0.072 | 0.848 ± 0.087 | 1.33 ± 0.19 | 1.04 ± 0.13 | 0.972 ± 0.056 | 0.9 ± 0.19 | 0.379 (inactive) |
| Nc1nccs1 | 0.948 ± 0.14 | 1.22 ± 0.088 | 0.91 ± 0.055 | 0.89 ± 0.03 | 1.32 ± 0.16 | 1.2 ± 0.09 | 1 (active) |
| CCOc1ccc(NC(=O)N2C3C=CCC2CC3)cc1 (centres undefined) | 1.09 ± 0.42 | 0.941 ± 0.055 | 1.04 ± 0.075 | 0.943 ± 0.054 | 0.921 ± 0.13 | 1.1 ± 0.1 | 0.814 (active) |
| CCOc1ccc2nc(SC3CC(=O)N(c4cccc(Cl)c4)C3=O)sc2c1 (centres undefined) | 0.954 ± 0.091 | 1.04 ± 0.058 | 0.785 ± 0.047 | 0.778 ± 0.046 | 1.11 ± 0.079 | 1.04 ± 0.16 | 1.01 (active) |
| CCCOc1cccc(C=C2N=C(c3ccc(Cl)c([N+](=O)[O-])c3)OC2=O)c1 | 0.993 ± 0.094 | 1.07 ± 0.072 | 0.912 ± 0.055 | 1.02 ± 0.041 | 1.55 ± 0.17 | 1.04 ± 0.15 | 1.01 (active) |
| Cc1cn2nc(C(=O)Nc3ccccc3N3CCN(C)CC3)cc2c(=O)[nH]1 | 0.685 ± 0.035 | 1.08 ± 0.11 | 0.864 ± 0.047 | 1.02 ± 0.052 | 1.26 ± 0.076 | 1.09 ± 0.098 | 0.941 (active) |
| Nc1ccn(C[C@@H](CO)OCP(=O)(O)O)c(=O)n1 | 1 ± 0.25 | 0.97 ± 0.057 | 0.961 ± 0.064 | 0.906 ± 0.03 | 1.3 ± 0.14 | 1.14 ± 0.16 | 1.01 (active) |
| Cc1cc(Cl)ccc1OCC(O)CN1CC(C)OC(C)C1.Cl (centres undefined) | 0.764 ± 0.068 | 0.939 ± 0.1 | 0.934 ± 0.081 | 0.937 ± 0.043 | 1.05 ± 0.068 | 1.01 ± 0.087 | 0.977 (active) |
| COC(=O)C1=C(C)N(c2ccc(F)cc2)C(=O)C1 | 1 ± 0.092 | 0.811 ± 0.08 | 0.813 ± 0.071 | 0.516 ± 0.025 | 0.865 ± 0.068 | 0.505 ± 0.065 | 1.01 (active) |
| NC(=O)OCC(COC(N)=O)c1ccccc1 | 1.06 ± 0.079 | 1.02 ± 0.05 | 1.04 ± 0.095 | 1.16 ± 0.26 | 0.945 ± 0.062 | 0.94 ± 0.11 | 1 (active) |
| CC(C)(O)CNc1nc(Nc2ccnc(C(F)(F)F)c2)nc(-c2cccc(C(F)(F)F)n2)n1 | 1.13 ± 0.37 | 1.19 ± 0.079 | 1.12 ± 0.087 | 1.01 ± 0.053 | 1.3 ± 0.19 | 1.54 ± 0.15 | 0.999 (active) |
| c1ccc2[nH]c(-c3cscn3)nc2c1 | 1.14 ± 0.16 | 1.16 ± 0.21 | 0.915 ± 0.055 | 0.81 ± 0.037 | 1.17 ± 0.17 | 1.04 ± 0.13 | 0.995 (active) |
| Br.O=S(=O)(c1ccc(-c2csc(Nc3ccc(Cl)cc3)n2)cc1)N1CCOCC1 | 0.997 ± 0.09 | 1.09 ± 0.071 | 1.09 ± 0.038 | 0.907 ± 0.17 | 1.11 ± 0.046 | 1.06 ± 0.1 | 0.995 (active) |
| COc1ccc(NC(=O)c2cn(-c3cc(N4CCCCC4)ncn3)cn2)cc1F | 1.31 ± 0.074 | 1.13 ± 0.086 | 1.22 ± 0.035 | 1.52 ± 0.45 | 1.01 ± 0.1 | 1.23 ± 0.3 | 0.97 (active) |
| CCN(CC)c1ccc(C=NNC(=O)c2ccccc2C)c(O)c1 | 2.52 ± 0.2 | 1.41 ± 0.092 | 3.2 ± 0.13 | 0.442 ± 0.032 | 0.974 ± 0.11 | 0.721 ± 0.15 | 0.444 (inactive) |
| O=C(CCC1CCCCC1)Nc1ccc(Br)cc1 | 1.02 ± 0.068 | 0.98 ± 0.074 | 1.07 ± 0.029 | 0.591 ± 0.029 | 0.922 ± 0.048 | 0.976 ± 0.096 | 0.986 (active) |
| Cc1ccccc1C(=O)Nc1ccc(C(=O)N2CCCC(O)c3cc(Cl)ccc32)c(C)c1 (centres undefined) | 1.02 ± 0.2 | 1.09 ± 0.15 | 0.92 ± 0.056 | 0.601 ± 0.019 | 1.04 ± 0.29 | 1.07 ± 0.13 | 0.998 (active) |
| COCC(C)NC(=O)c1ccc(Cl)c(Cl)c1 (centres undefined) | 1.13 ± 0.12 | 0.926 ± 0.079 | 0.984 ± 0.043 | 0.953 ± 0.034 | 0.966 ± 0.05 | 0.992 ± 0.1 | 0.997 (active) |
| Ic1ccc(OCCCOc2ncnc3ccccc23)cc1 | 0.781 ± 0.069 | 0.931 ± 0.045 | 1.14 ± 0.12 | 0.963 ± 0.05 | 1.39 ± 0.095 | 1.6 ± 0.2 | 1.02 (active) |
| COc1ccc2ccccc2c1C=C1SC(=S)N(CC(=O)O)C1=O | 1.05 ± 0.081 | 1 ± 0.12 | 1 ± 0.099 | 0.988 ± 0.053 | 1.34 ± 0.27 | 1.52 ± 0.4 | 1.04 (active) |
| Cc1c(-c2ccccc2)nc2ccccc2c1C(=O)Nc1ccc(F)cc1F | 0.568 ± 0.25 | 0.889 ± 0.097 | 0.689 ± 0.11 | 0.918 ± 0.061 | 1.36 ± 0.1 | 1.12 ± 0.19 | 0.953 (active) |
| c1ccc(CC(=NNc2ccccc2)c2ccc(-c3ccccc3)cc2)cc1 | 0.855 ± 0.091 | 0.879 ± 0.069 | 1.07 ± 0.11 | 0.657 ± 0.028 | 1.3 ± 0.2 | 1.35 ± 0.28 | 1.03 (active) |
